Laboratory results as given in PubChem BioAssay AID1159580 (chemical genetic matrix, 2015).
The campaign covered roughly 5,500 compounds. About 2,000 (36%) were called active. Another 18% or so got no clear call; they are omitted. No stated cut-off is given here; in the data, active means normalized growth mostly below about 0.91 (no sharp cut-off); inconclusive means no clear call, values can overlap the other calls; inactive means mostly above about 0.92. Some of the results follow.

Assay: chemical genetic growth profiling, strain panel (AID 1159580);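 further: tested at 20 µM; growth read once vehicle control cultures reached saturation at 30 °C; 1 = growth at the plate median or of vehicle wells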
Conditions: S. cerevisiae deletion strains, growth OD

Measured: normalized growth

COc1ccc(OC)c(C(=O)c2cc(OC)c(OC)c(OC)c2)c1
inactive: locus YAL013W, strain DEP1, stronger effect = lower value 0.999 | locus YBR229C, strain ROT2, stronger effect = lower value 1.02 | locus YDL101C, strain DUN1, stronger effect = lower value 1 | locus YDR150W, strain NUM1, stronger effect = lower value 1.01 | locus YEL061C, strain CIN8, stronger effect = lower value 1.05 | locus YGR078C, strain PAC10, stronger effect = lower value 1 | locus YHR030C, strain SLT2, stronger effect = lower value 0.93 | locus YHR087W, strain rtc3, stronger effect = lower value 1.06 | locus YJL187C, strain SWE1, stronger effect = lower value 1.01 | locus YJR043C, strain POL32, stronger effect = lower value 1.02 | locus YJR075W, strain HOC1, stronger effect = lower value 1.03 | locus YKL190W, strain CNB1, stronger effect = lower value 1.03 | locus YLR058C, strain SHM2 (second series), stronger effect = lower value 1.01 | locus YLR085C, strain ARP6, stronger effect = lower value 0.999 | locus YML094W, strain GIM5, stronger effect = lower value 0.982 | locus YMR219W, strain ESC1, stronger effect = lower value 1.01 | locus YMR263W, strain SAP30, stronger effect = lower value 1.01 | locus YNL153C, strain GIM3, stronger effect = lower value 1.01 | locus YNL298W, strain CLA4 (second series), stronger effect = lower value 1.01 | locus YNL322C, strain KRE1, stronger effect = lower value 0.995 | locus YNR030W, strain Alg12, stronger effect = lower value 1.01 | locus YOL006C, strain TOP1, stronger effect = lower value 0.973 | locus YPL055C, strain LGE1, stronger effect = lower value 1.01 | locus YPL241C, strain CIN2, stronger effect = lower value 0.986 | locus YPR135W, strain CTF4, stronger effect = lower value 1.06
active: locus YLR039C, strain RIC1, stronger effect = lower value 0.753 | locus YLR262C, strain YPT6, stronger effect = lower value 0.69
